Assay results: article PMC7862700, “An all-to-all approach to the identification of sequence-specific readers for epigenetic DNA modifications on cytosine”

How the values were obtained:
Test in all cases: DAPPL (digital affinity profiling via proximity ligation, sequencing); 10 mM Tris-HCl pH 7.5, 50 mM NaCl, 1 mM DTT, 4% glycerol, room temperature, 30 min; GST-TFs on glutathione beads, 16-mer random dsDNA library, 0.1% formaldehyde crosslink after washing; high values mean tight binding
Details in all cases: protein: recombinant; tags: N-terminal GST; dsDNA, one strand shown
[1] = biological target: T1, ERF (Homo sapiens, UniProt P50548 1-548)
T1 sequence: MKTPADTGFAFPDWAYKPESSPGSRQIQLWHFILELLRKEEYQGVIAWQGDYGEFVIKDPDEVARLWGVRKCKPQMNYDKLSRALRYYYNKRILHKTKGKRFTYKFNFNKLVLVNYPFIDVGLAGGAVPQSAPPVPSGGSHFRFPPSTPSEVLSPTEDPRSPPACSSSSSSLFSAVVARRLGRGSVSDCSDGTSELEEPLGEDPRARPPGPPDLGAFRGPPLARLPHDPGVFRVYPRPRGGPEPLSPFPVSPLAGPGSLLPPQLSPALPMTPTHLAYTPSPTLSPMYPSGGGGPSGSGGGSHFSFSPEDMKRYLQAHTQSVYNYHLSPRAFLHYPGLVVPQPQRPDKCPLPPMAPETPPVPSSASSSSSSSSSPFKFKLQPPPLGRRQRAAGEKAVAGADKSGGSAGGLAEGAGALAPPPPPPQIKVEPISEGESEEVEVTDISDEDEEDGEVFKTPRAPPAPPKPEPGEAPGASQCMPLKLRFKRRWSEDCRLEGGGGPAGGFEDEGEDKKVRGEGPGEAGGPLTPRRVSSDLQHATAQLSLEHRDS
Outline: (§1)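 A tag-only sample was pooled with DNA-barcoded human transcription factors that had been expressed in yeast as GST fusions and captured on glutathione beads. The pools were incubated for 30 min at room temperature with 200 nmole of a random double-stranded 16-mer DNA library in Tris/NaCl/DTT/glycerol buffer, then washed, crosslinked with 0.1% formaldehyde, proximity-ligated (BsaI/T4 ligase, 1 h, 37 °C), PCR-amplified and sequenced on an Illumina NextSeq500. Binding signal is each hexamer's read frequency for a factor divided by its frequency for the tag-only sample.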

[2] = biological target: T2, ETV3L (Homo sapiens, UniProt Q6ZN32 1-361)
T2 sequence: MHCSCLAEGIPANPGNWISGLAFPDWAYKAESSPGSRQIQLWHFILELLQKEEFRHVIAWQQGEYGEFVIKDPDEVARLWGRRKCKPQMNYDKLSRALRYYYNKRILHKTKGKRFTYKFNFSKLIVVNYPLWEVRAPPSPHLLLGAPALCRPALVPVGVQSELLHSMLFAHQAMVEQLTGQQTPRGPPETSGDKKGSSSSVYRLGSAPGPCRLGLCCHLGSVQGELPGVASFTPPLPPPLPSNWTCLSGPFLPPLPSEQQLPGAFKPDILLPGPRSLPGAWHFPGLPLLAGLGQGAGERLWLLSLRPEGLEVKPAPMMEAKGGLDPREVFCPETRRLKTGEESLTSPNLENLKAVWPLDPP
Outline: as §1

[3] = biological target: T3, ETS2 (Homo sapiens, UniProt P15036 1-469)
T3 sequence: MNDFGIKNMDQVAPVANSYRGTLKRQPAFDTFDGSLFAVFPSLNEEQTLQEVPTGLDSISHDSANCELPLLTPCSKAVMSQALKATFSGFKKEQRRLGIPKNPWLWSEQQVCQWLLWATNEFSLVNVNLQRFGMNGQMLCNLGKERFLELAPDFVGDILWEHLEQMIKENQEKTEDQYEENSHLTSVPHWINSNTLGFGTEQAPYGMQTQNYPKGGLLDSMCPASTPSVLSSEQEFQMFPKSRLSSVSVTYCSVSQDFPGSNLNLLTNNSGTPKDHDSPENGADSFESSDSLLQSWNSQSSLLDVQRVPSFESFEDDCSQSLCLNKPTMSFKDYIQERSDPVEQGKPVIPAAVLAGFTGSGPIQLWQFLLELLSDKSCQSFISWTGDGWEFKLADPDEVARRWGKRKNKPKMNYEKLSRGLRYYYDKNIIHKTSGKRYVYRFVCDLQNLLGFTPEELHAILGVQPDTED
Outline: as §1

[4] = biological target: T4, SPDEF (Homo sapiens, UniProt O95238 1-335)
T4 sequence: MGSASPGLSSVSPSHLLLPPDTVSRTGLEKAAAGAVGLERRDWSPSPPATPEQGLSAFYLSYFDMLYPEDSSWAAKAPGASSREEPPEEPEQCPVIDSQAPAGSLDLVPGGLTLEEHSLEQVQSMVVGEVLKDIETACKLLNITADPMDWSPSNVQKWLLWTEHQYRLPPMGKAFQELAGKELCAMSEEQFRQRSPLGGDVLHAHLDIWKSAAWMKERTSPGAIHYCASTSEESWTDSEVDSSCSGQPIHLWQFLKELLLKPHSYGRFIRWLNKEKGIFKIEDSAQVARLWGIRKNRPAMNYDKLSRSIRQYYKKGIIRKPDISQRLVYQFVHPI
Outline: as §1

[5] = biological target: T5, ETV7 (Homo sapiens, UniProt Q9Y603 1-341)
T5 sequence: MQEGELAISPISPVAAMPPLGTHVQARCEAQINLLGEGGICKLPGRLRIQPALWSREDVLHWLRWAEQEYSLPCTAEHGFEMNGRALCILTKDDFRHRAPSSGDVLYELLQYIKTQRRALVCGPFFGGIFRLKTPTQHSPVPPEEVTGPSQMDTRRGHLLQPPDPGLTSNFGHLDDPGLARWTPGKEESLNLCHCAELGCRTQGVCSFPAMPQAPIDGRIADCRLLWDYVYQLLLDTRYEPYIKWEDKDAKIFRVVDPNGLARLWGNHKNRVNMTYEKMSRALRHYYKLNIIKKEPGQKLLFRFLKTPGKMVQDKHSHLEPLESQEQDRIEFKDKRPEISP
Outline: as §1

[6] = biological target: T6, ELF5 (Homo sapiens, UniProt Q9UKW6-2 1-255)
T6 sequence: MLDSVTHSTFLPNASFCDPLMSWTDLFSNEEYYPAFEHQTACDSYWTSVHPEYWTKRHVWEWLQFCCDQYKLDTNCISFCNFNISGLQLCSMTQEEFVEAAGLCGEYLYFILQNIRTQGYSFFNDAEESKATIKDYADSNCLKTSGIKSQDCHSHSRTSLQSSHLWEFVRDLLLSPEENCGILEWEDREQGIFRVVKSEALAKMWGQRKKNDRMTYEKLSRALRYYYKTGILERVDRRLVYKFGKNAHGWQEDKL
Outline: as §1

[7] = biological target: T7, ETV3 (Homo sapiens, UniProt P41162-2 1-143)
T7 sequence: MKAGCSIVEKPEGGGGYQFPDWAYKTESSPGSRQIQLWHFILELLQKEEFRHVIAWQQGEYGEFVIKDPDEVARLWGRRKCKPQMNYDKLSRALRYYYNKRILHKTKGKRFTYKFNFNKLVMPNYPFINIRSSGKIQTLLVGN
Outline: as §1

[8] = biological target: ETV6 (Homo sapiens, UniProt P41212 1-452)
Outline: as §1

Sequence of ETV6 (P41212 whole entry): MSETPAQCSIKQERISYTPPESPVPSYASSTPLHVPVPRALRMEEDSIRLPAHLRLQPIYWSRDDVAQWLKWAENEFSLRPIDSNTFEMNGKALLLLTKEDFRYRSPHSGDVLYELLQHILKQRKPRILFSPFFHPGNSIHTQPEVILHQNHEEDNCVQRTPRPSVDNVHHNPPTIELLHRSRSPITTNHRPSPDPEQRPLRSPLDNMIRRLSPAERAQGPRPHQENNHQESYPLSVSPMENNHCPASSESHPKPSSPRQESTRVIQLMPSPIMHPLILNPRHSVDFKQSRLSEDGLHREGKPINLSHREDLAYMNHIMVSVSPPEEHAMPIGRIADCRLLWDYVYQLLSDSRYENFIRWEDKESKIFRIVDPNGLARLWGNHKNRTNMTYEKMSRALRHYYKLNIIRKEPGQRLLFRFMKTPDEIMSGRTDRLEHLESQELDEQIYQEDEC

Sequence	binding signal [1]	binding signal [2]	binding signal [3]	binding signal [4]	binding signal [5]	binding signal [6]	binding signal [7]	binding signal [8]
AGTGTT	1.13 fold enrichment (6-mer frequency, TF over GST control)	1.1 fold enrichment (6-mer frequency, TF over GST control)	1.1 fold enrichment (6-mer frequency, TF over GST control)	1.13 fold enrichment (6-mer frequency, TF over GST control)	1.14 fold enrichment (6-mer frequency, TF over GST control)	1.3 fold enrichment (6-mer frequency, TF over GST control)	1.08 fold enrichment (6-mer frequency, TF over GST control)	1.11 fold enrichment (6-mer frequency, TF over GST control)
CTATAA	1.29 fold enrichment (6-mer frequency, TF over GST control)	1.14 fold enrichment (6-mer frequency, TF over GST control)	1.28 fold enrichment (6-mer frequency, TF over GST control)	1.34 fold enrichment (6-mer frequency, TF over GST control)	1.22 fold enrichment (6-mer frequency, TF over GST control)	1.2 fold enrichment (6-mer frequency, TF over GST control)	1.14 fold enrichment (6-mer frequency, TF over GST control)	1.16 fold enrichment (6-mer frequency, TF over GST control)
AGGAAG	1.2 fold enrichment (6-mer frequency, TF over GST control)	1.33 fold enrichment (6-mer frequency, TF over GST control)	1.5 fold enrichment (6-mer frequency, TF over GST control)	1.15 fold enrichment (6-mer frequency, TF over GST control)	1.23 fold enrichment (6-mer frequency, TF over GST control)	2.03 fold enrichment (6-mer frequency, TF over GST control)	1.54 fold enrichment (6-mer frequency, TF over GST control)	1.71 fold enrichment (6-mer frequency, TF over GST control)
GACATC	1.22 fold enrichment (6-mer frequency, TF over GST control)	1.27 fold enrichment (6-mer frequency, TF over GST control)	1.31 fold enrichment (6-mer frequency, TF over GST control)	1.57 fold enrichment (6-mer frequency, TF over GST control)	1.31 fold enrichment (6-mer frequency, TF over GST control)	1.35 fold enrichment (6-mer frequency, TF over GST control)	1.33 fold enrichment (6-mer frequency, TF over GST control)	1.33 fold enrichment (6-mer frequency, TF over GST control)
CTCCGC	1.47 fold enrichment (6-mer frequency, TF over GST control)	1.56 fold enrichment (6-mer frequency, TF over GST control)	1.52 fold enrichment (6-mer frequency, TF over GST control)	1.54 fold enrichment (6-mer frequency, TF over GST control)	1.31 fold enrichment (6-mer frequency, TF over GST control)	1.48 fold enrichment (6-mer frequency, TF over GST control)	1.59 fold enrichment (6-mer frequency, TF over GST control)	1.44 fold enrichment (6-mer frequency, TF over GST control)
CACTCC	1.15 fold enrichment (6-mer frequency, TF over GST control)	1.33 fold enrichment (6-mer frequency, TF over GST control)	1.17 fold enrichment (6-mer frequency, TF over GST control)	1.2 fold enrichment (6-mer frequency, TF over GST control)	1.24 fold enrichment (6-mer frequency, TF over GST control)	1.18 fold enrichment (6-mer frequency, TF over GST control)	1.26 fold enrichment (6-mer frequency, TF over GST control)	1.28 fold enrichment (6-mer frequency, TF over GST control)
CTCAAA	1.11 fold enrichment (6-mer frequency, TF over GST control)	1.16 fold enrichment (6-mer frequency, TF over GST control)	1.2 fold enrichment (6-mer frequency, TF over GST control)	1.14 fold enrichment (6-mer frequency, TF over GST control)	1.14 fold enrichment (6-mer frequency, TF over GST control)	1.16 fold enrichment (6-mer frequency, TF over GST control)	1.2 fold enrichment (6-mer frequency, TF over GST control)	1.21 fold enrichment (6-mer frequency, TF over GST control)
CTAGTA	1.17 fold enrichment (6-mer frequency, TF over GST control)	1.08 fold enrichment (6-mer frequency, TF over GST control)	1.18 fold enrichment (6-mer frequency, TF over GST control)	1.11 fold enrichment (6-mer frequency, TF over GST control)	1.11 fold enrichment (6-mer frequency, TF over GST control)	1.08 fold enrichment (6-mer frequency, TF over GST control)	1.13 fold enrichment (6-mer frequency, TF over GST control)	1.12 fold enrichment (6-mer frequency, TF over GST control)
